# From the supplement of paper PMC7724964
# T1: NR4A2 327-598 Hormone_recep (domain begin residue: 327, domain end residue: 598), P43354
# T1 chain: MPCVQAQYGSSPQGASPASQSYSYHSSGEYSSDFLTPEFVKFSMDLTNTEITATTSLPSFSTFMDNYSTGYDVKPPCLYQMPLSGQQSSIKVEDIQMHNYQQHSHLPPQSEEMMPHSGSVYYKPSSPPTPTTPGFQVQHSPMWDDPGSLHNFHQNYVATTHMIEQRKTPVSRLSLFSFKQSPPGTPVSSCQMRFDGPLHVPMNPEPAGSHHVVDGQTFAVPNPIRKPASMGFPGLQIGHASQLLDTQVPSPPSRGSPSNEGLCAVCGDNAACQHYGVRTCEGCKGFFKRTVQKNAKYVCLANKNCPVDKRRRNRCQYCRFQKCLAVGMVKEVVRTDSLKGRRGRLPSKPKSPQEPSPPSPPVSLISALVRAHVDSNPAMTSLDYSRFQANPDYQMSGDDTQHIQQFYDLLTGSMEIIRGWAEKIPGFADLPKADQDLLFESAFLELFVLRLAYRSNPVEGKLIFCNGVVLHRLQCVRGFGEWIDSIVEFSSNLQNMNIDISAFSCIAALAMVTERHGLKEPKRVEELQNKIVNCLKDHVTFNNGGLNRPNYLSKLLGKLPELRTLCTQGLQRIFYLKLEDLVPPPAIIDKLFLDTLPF
# T2: NR1D2 386-579 Hormone_recep (domain begin residue: 386, domain end residue: 579), Q14995
# T2 chain: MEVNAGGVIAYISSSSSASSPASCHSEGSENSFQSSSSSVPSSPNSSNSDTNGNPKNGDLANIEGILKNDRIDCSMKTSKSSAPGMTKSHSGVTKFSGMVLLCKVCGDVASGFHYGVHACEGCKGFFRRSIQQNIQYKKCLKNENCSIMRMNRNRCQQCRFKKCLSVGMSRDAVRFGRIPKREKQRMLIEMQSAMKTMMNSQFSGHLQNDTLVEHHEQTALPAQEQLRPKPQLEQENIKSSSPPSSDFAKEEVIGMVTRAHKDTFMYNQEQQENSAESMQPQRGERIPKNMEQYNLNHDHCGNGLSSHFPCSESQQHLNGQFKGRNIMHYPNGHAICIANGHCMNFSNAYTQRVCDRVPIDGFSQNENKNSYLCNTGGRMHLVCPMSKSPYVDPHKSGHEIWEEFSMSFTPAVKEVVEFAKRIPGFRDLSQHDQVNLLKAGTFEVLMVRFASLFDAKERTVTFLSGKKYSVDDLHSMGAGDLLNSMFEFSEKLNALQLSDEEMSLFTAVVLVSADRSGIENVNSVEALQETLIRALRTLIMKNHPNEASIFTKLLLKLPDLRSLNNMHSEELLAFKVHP
# T3: NFKBIA 70-282 EF-hand_6 (domain begin residue: 70, domain end residue: 282), P25963
# T3 chain: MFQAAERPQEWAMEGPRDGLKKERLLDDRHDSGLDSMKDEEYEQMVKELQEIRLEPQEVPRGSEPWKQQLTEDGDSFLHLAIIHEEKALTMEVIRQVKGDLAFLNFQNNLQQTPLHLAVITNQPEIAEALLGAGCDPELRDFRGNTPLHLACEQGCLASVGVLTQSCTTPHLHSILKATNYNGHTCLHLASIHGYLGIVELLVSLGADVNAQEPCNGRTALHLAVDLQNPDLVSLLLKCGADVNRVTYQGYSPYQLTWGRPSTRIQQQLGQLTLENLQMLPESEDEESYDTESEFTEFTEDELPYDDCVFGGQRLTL
# T4: MYL6 4-151 EF-hand_6 (domain begin residue: 4, domain end residue: 151), P60660
# T4 chain: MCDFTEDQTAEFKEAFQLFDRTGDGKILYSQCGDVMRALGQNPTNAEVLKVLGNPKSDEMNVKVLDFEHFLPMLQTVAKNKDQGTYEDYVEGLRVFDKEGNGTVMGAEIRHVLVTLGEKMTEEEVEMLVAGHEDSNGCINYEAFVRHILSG
# T5: NR1H2 203-460 Hormone_recep (domain begin residue: 203, domain end residue: 460), P55055
# T5 chain: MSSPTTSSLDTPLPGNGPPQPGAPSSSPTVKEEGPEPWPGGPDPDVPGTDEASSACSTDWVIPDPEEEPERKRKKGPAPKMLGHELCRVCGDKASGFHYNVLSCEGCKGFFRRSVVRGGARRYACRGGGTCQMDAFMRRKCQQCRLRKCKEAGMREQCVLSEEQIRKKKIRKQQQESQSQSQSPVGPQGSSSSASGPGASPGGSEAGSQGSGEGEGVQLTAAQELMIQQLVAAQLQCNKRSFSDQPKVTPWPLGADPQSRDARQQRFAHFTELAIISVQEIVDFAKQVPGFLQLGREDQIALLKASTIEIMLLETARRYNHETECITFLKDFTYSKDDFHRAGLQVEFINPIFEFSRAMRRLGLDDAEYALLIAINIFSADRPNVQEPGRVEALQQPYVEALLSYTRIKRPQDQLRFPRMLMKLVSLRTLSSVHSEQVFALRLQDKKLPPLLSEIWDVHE
# T6: NR1H3 204-447 Hormone_recep (domain begin residue: 204, domain end residue: 447), Q13133
# T6 chain: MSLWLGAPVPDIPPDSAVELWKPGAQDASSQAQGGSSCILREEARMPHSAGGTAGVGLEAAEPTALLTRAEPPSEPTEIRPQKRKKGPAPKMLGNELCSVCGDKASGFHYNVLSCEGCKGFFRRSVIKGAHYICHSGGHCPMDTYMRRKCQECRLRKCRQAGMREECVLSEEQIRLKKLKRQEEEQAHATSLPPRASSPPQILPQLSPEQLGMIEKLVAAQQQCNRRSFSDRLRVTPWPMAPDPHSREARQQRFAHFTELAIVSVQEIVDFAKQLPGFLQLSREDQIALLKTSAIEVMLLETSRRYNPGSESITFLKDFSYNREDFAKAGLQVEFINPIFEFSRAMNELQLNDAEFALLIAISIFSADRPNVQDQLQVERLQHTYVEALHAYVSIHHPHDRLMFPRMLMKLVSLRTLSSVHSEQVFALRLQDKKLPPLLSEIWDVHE
# Target: NR2E3 154-410 Hormone_recep (domain begin residue: 154, domain end residue: 410), Q9Y5X4
# Test: phage ELISA signal ratio (GST-PRM binding over GST background); higher = stronger binding of peptide-phage to the PRM
# Method in brief: (§1)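 Each value is the phage ELISA signal on the glutathione S-transferase (GST)-domain fusion divided by the signal on GST alone. Human peptide recognition domains were expressed in 96-well plates, fused to the C-terminus of GST, and selected against an M13 phage library carrying randomized, cysteine-free, glycine-flanked hexadecapeptides on the gene-8 major coat protein. After five selection rounds, approximately 48 individual clones from rounds 4 and 5 were tested by phage ELISA, and positive clones were sequenced.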
# NR2E3 154-410 Hormone_recep (domain begin residue: 154, domain end residue: 410), Q9Y5X4, sequence (Q9Y5X4 whole entry): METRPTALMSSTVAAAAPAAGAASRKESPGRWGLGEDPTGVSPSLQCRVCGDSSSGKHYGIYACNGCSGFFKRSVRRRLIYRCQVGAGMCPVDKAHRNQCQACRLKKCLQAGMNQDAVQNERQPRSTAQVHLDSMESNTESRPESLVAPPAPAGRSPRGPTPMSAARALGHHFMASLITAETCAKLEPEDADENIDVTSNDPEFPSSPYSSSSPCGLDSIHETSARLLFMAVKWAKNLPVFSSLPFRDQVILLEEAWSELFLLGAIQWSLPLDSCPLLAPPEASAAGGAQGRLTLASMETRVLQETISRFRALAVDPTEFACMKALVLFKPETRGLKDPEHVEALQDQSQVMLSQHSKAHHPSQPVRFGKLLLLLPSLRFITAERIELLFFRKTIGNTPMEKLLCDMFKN
row,Binder,phage ELISA signal ratio
1,DEWWMFYPQPMYDLWH,6.08

# Target: T1, NR4A2 327-598 Hormone_recep (domain …
# Test: as above
# Method in brief: as §1
row,Binder,phage ELISA signal ratio
1,SHDMYEMIMWFFYQTE,14.5

# Target: T2, NR1D2 386-579 Hormone_recep (domain …
# Test: as above
# Method in brief: as §1
row,Binder,phage ELISA signal ratio
1,ENLTALIMAFFSETIQ,9.19

# Target: T3, NFKBIA 70-282 EF-hand_6 (domain begin …
# Test: as above
# Method in brief: as §1
row,Binder,phage ELISA signal ratio
1,YFEMLEDDGVWTAPNW,4.27

# Target: T4, MYL6 4-151 EF-hand_6 (domain begin …
# Test: as above
# Method in brief: as §1
row,Binder,phage ELISA signal ratio
1,IFQYIVVQIGNTMYVI,9.03

# Target: T5, NR1H2 203-460 Hormone_recep (domain …
# Test: as above
# Method in brief: as §1
row,Binder,phage ELISA signal ratio
1,DNPNLTPGLWSWYTFF,11.4

# Target: T6, NR1H3 204-447 Hormone_recep (domain …
# Test: as above
# Method in brief: as §1
row,Binder,phage ELISA signal ratio
1,SADSMYPELDWLVWAM,10
